KLK7 zymogen act: activates the human kallikrein-7 zymogen. 370,000 compounds, 0.9% hits. P49862. AID 652039. purified proKLK7, EDANS-DABCYL substrate fluorescence; 100% is mature enzyme control, 0% vehicle. activation, % at 7 µM;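 active = activation above the mean of all tested compounds plus 3 SD, computed per campaign excluding outliers beyond control limits, cut at about 13% in these data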
ADAM17 inh: inhibits human ADAM17 | P78536 | recombinant ADAM17, EDANS/DABCYL FRET peptide cleavage | inhibition, % at 6.95 µM | 370,000 compounds, 0.83% hits | AID 720648;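 active = inhibition above the mean of compounds lying between control limits plus 3 SD, set per campaign, cut at about 8.5% in these data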
Target sequence (P78536 215-824 limits assumed): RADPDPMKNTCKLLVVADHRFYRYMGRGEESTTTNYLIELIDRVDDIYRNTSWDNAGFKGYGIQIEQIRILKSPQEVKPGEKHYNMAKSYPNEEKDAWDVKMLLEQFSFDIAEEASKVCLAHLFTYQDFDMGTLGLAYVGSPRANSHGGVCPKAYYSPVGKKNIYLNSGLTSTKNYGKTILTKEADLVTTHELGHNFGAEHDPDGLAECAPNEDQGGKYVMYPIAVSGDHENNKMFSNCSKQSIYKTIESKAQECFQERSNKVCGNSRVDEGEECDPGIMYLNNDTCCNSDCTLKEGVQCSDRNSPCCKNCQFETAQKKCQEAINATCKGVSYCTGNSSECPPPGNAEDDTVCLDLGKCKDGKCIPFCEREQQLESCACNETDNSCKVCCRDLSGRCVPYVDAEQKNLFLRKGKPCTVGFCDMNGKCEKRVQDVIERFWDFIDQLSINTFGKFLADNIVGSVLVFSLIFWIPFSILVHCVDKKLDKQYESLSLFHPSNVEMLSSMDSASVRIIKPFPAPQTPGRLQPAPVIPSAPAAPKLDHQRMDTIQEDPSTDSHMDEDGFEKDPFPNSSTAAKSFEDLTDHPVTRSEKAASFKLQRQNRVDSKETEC
MPTP inh: inhibitors of mitochondrial permeability transition pore | isolated mouse mitochondria, Ca2+ swelling absorbance, 30 min | inhibition, % at 10 µM | 360,000 compounds, 1.4% hits | AID 602449;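 active = inhibition of 50% or more, scaled per plate between neutral and stimulator controls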
Pemphigus Ab inh: blocks pemphigus antibody binding to human desmoglein-3 | P32926 | binding (percent of control), % at 10 µM | DSG3-coupled beads, scFv-anti-DSG3-GFP binding, flow cytometry; hits give low values | 310,000 compounds, 0.48% hits;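 active = binding more than 3 SD below its plate's average and above zero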;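 note: hits lower antibody fragment binding to DSG3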
rCAG binder: binds r(CAG) RNA repeats; r(CAG) RNA repeat, TO-PRO-1 dye displacement fluorescence; inhibition, % at 3 µM; 370,000 compounds, 1.3% hits; AID 651821;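 active = inhibition above the plate cutoff, the mean of all test compounds on that plate plus 3 SD, cut at about 35% in these data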;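 note: higher means more dye released from RNA so lower well fluorescence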
ADAM10 inh: ADAM10 inhibition, QFRET primary screen; O14672; recombinant ADAM10, EDANS/DABCYL FRET peptide cleavage, 3 h; inhibition, % at 7 µM; 370,000 compounds, 0.62% hits; AID 720582;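 active = inhibition above a per-campaign cutoff equal to the mean of compounds falling between control-based bounds plus 3 SD, cut at about 20% in these data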
ADAM10 confirm: human ADAM10 inhibition, confirmation | AID 743208 | 2,100 compounds, 1% hits | shares compounds with ADAM10 inh | inhibition, % at 6.95 µM | ADAM10 QFRET peptide cleavage, EDANS fluorescence;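 active = inhibition above about 20% chosen separately for each screening run, limit read from the data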
ADAM17 ctr: ADAM17 inhibition, counter-screen for ADAM10 exosite hits; shares compounds with ADAM10 inh; ADAM17 QFRET peptide cleavage, EDANS fluorescence; inhibition, % at 6.95 µM; 2,100 compounds, 0.5% hits; AID 743214;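 active = mean triplicate inhibition above the solvent-only control wells' mean plus 3 SD, cut at about 12% in these data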
Large screens that a line does not name were inactive (follow-up assays come after a bar, where shown). Compounds with a hit are over-represented: about 4.7% of the library has one in this group of screens.

COCCCNC(=O)C[C@H]1C(=O)N(Cc2ccc(OC)cc2)C2=CCCCC[C@@]21C(=O)OC	none (no result: MPTP inh, Pemphigus Ab inh)
CCCCCCCCN1C(=O)[C@@H](CC(=O)NCc2cccc3ccccc23)C[C@@]2(C(=O)OC)C1=C[C@H](C1CCCC1)O[C@@H]2C	none (no result: MPTP inh, Pemphigus Ab inh)
O=C(Cc1ccc(Cl)c(Cl)c1)NNC(=S)NCC1CCCO1 (stereo not given)	none
COc1ccc(C(=O)CSc2nnc(-c3cccc(Cl)c3)n2Cc2ccco2)cc1	none (no result: MPTP inh, Pemphigus Ab inh)
O=C(/C=C/c1cccc([N+](=O)[O-])c1)Nn1c(-c2ccccc2F)nc2ccccc2c1=O	ADAM10 inh 24 | ADAM10 confirm inactive | ADAM17 ctr inactive
CC(C)CC(=O)Nc1ccc(F)c(Cl)c1	none
CCN(CC(=O)Nc1ccccc1OC)C(=O)CN1C(=O)NC(C)(c2ccccc2)C1=O (stereo not given)	none
Cc1ccccc1C(=O)NNC(=S)Nc1cccc(C(F)(F)F)c1	ADAM17 inh 8.7, ADAM10 inh 25 | ADAM10 confirm inactive | ADAM17 ctr inactive
O=C(N/C=N/OCc1ccc(Cl)cc1Cl)NOCc1ncc(C(F)(F)F)cc1Cl	ADAM17 inh 11.5, ADAM10 inh 20.2 | ADAM10 confirm inactive | ADAM17 ctr inactive
Cc1ccc(C(C)NC(=S)NC2CCCCC2)cc1C (stereo not given)	none (no result: Pemphigus Ab inh)
CCCCNC(=O)C1(C(=O)c2ccc(OC)cc2)CC(c2ccccn2)=NO1 (stereo not given)	none (no result: MPTP inh, Pemphigus Ab inh)
COc1ccc(S[C@]2(C(=O)N3CCN(C(C)=O)CC3)CC(=O)N(C(=O)Nc3ccc(C)c(Cl)c3)[C@@H]2c2ccc(OC)cc2)cc1	ADAM17 inh 9.5, ADAM10 inh 19.8 (no result: MPTP inh, Pemphigus Ab inh) | ADAM10 confirm inactive | ADAM17 ctr inactive
O=C(O)c1ccccc1NS(=O)(=O)c1cccc2cccnc12	ADAM10 inh 21.8 | ADAM10 confirm inactive | ADAM17 ctr inactive
O=[N+]([O-])c1ccc(N/N=C/c2cccc(O)c2)cc1	none
Cc1ccc(C)c(C(=O)CN2C(=O)NC3(CCCCCC3)C2=O)c1	none
C[C@H](O)[C@@H]1CN2CCc3c([nH]c4ccccc34)[C@@H]2C[C@@H]1N(C)C(=O)Nc1ccccc1	none
CCCCN(C)C/C(O)=C(\C#N)c1nc(-c2ccccc2)cs1	none
NC(N)=N/N=C/c1cc([N+](=O)[O-])ccc1O	none
CCc1ccc(Nc2n[n+](-c3ccccc3)c(-c3cccc(C)c3)s2)cc1	none
CN1C(=O)Cc2cc(S(=O)(=O)Nc3ccc(N4CCOCC4)cc3)ccc21	ADAM10 inh 28 | ADAM10 confirm inactive | ADAM17 ctr inactive
Cc1ccc(NC(=S)N2CCN(c3ccccn3)CC2)cc1C	ADAM10 inh 20.9 | ADAM10 confirm inactive | ADAM17 ctr inactive
CC(Sc1ccccc1)C(=O)NCCc1ccccc1 (stereo not given)	none
C[C@@H]1CCCCO[C@H](CN(C)S(=O)(=O)c2cccs2)[C@@H](C)CN([C@H](C)CO)C(=O)c2cc(NC(=O)Nc3ccc4c(c3)OCO4)ccc2O1	ADAM10 inh 20 (no result: Pemphigus Ab inh) | ADAM10 confirm inactive | ADAM17 ctr inactive
O=C(c1ccc(C#CC2(O)CCCCC2)cc1)N1CCN(C(c2ccccc2)c2ccccc2)CC1	ADAM10 inh 25 | ADAM10 confirm inactive | ADAM17 ctr inactive
N#C/C(=C(/O)CN1CCCCC1)c1nc(-c2ccc(Cl)cc2)cs1	none
O=C(NCc1cccs1)c1ccc([N+](=O)[O-])cc1	ADAM10 inh 23.7 (no result: Pemphigus Ab inh) | ADAM10 confirm inactive | ADAM17 ctr inactive
COc1cccc(C(=O)NNC(=O)C(=O)Nc2ccc(C)c(Cl)c2)c1	ADAM10 inh 65 (no result: Pemphigus Ab inh) | ADAM10 confirm 33 | ADAM17 ctr inactive
c1nc(NCc2ccc3c(c2)OCO3)c2cc(-c3ccc4c(c3)OCCO4)ccc2n1	none
CC(=NNC(=S)Nc1ccccc1)c1ccccn1	ADAM17 inh 13, ADAM10 inh 26 | ADAM10 confirm 48 | ADAM17 ctr 43
CCN(Cc1ccccc1)C(=O)C1CCCN(c2ncccn2)C1 (stereo not given)	none (no result: MPTP inh, Pemphigus Ab inh)
CCCCn1c(N)c(N(CCOC)C(=O)c2ccc(C)o2)c(=O)[nH]c1=O	none
CCOC(=O)c1c(C)oc2ccc(NS(=O)(=O)c3cccs3)cc12	ADAM10 inh 21 | ADAM10 confirm inactive | ADAM17 ctr inactive
Cc1cccc(C(=O)Nc2sc(C)c(-c3ccccc3)c2C#N)c1	none
CC(C)C[C@H]1COc2ccc(Cl)cc2S(=O)(=O)N1	none (no result: MPTP inh, Pemphigus Ab inh)
COc1ccc(C2CC(c3ccccc3)=NN2S(=O)(=O)c2ccc(C)cc2)c(OC)c1 (stereo not given)	ADAM10 inh 23 | ADAM10 confirm inactive | ADAM17 ctr inactive
Cc1ccc2oc(-c3cccc(NC(=S)NC(=O)c4cccs4)c3)nc2c1	none
CCc1cccc(CC)c1-n1c(SCC(=O)N2CCCc3ccccc32)nc(O)cc1=O	none
C#CCN(C[C@@H]1[C@@H](OC(=O)NCc2ccc(OC)c(OC)c2)[C@@H](OC(=O)NCc2ccc(OC)c(OC)c2)Cn2c(=O)n(CCCCCC)c(=O)n21)S(=O)(=O)c1ccc(C)cc1	ADAM10 inh 21 (no result: Pemphigus Ab inh) | ADAM10 confirm inactive | ADAM17 ctr inactive
O=C(O)Cn1nnnc1SCC(=O)Nc1ccc(OC(F)(F)F)cc1	ADAM10 inh 82 (no result: Pemphigus Ab inh) | ADAM10 confirm inactive | ADAM17 ctr inactive
COc1ccc(CSCC(=O)Nc2ccc(S(=O)(=O)N3CCCCCC3)cc2)cc1	none
COc1ccccc1NC(=O)Nc1ccc(-n2ccc(C(F)(F)F)n2)cc1	ADAM10 inh 30 | ADAM10 confirm inactive | ADAM17 ctr inactive
Cc1ccc(Cn2cc(CN(C(C)(C)C)S(=O)(=O)c3ccccc3Br)nn2)cc1	none (no result: MPTP inh, Pemphigus Ab inh)
Cc1ccc(S(=O)(=O)N2[C@@H](c3ccc(F)cc3)C(C(=O)O)=CC[C@H]2c2cccc(C)c2)cc1	none
Cc1ccc(C(=S)NCS(=O)(=O)c2ccc(C)cc2)cc1	ADAM10 inh 26.4 | ADAM10 confirm 21.4 | ADAM17 ctr inactive
C=CCN1C(=O)c2n[nH]c(C(C)C)c2C1c1ccc2c(c1)OCO2 (stereo not given)	none (no result: MPTP inh, Pemphigus Ab inh)
COc1ccccc1CCn1cnc(-c2ccc(Cl)cc2)c1CC(C)C	none (no result: MPTP inh, Pemphigus Ab inh)
COc1ccccc1CCC(=O)Nc1cccc(S(=O)(=O)N2CCCCCC2)c1	ADAM10 inh 23 | ADAM10 confirm inactive | ADAM17 ctr inactive
C[C@H]1CN([C@@H](C)CO)C(=O)c2cccc(NC(=O)Nc3ccc(C(F)(F)F)cc3)c2O[C@@H]1CN(C)S(=O)(=O)c1ccccc1	ADAM17 inh 21, ADAM10 inh 40 | ADAM10 confirm inactive | ADAM17 ctr inactive
Cc1cc(SCC(=O)N/N=C/c2ccccc2C(=O)O)c(C)cc1Br	none (no result: Pemphigus Ab inh)
Cc1cc(C)c(C(=O)OCC(=O)Nc2cccc(S(=O)(=O)N3CCCCC3)c2)c(C)c1	ADAM17 inh 13, ADAM10 inh 28 | ADAM10 confirm inactive | ADAM17 ctr inactive
